Reference: ChEMBL document CHEMBL4513216, “Probing the Open Global Health Chemical Diversity Library for Multistage-Active Starting Points for Next-Generation Antimalarials” (ACS Infect Dis, 2020)
Screen size: about 69,000 compounds; about 8,600 (12%) showed an effect of 50% or more. The list comes from a sample in which strong results are over-represented; it also holds similar structures and randomly drawn compounds.

tested on: Plasmodium berghei; assay: Screen against P. berghei liver stage (PbLuc), transformed with Luciferase, at 10uM; assay type: functional, HepG2; conditions: tested at 10 uM

Compound	INHIBITION [%]
CN1CCC(N(C)CCC(=O)N2CCC(OCc3ccccc3)CC2)C1 (configuration not stated)	23.8
CCCn1c(C)c(CC(=O)NCCNC(C)=O)c2c1CC(C)(C)CC2=O	-4.52
O=c1ccc(-n2ccnc2)nn1CCNS(=O)(=O)c1ccc(Br)cc1	59.3
O=C1CC(c2ccncc2)C2(CCN(C(=O)c3cccs3)CC2)N1 (configuration not stated)	73
Cc1cnc(NC2CCN(CC(=O)Nc3ccccc3)CC2)nc1C	14.8
CC(=O)c1c(F)cccc1NCC(O)C(C)(C)C (configuration not stated)	30.5
Cc1nn(CC(=O)Nc2ccon2)c(C)c1Br	40.8
FC(F)(F)CCc1ccnc(NC2CCC(n3cnnc3)CC2)n1 (configuration not stated)	32.3
CN(CC(=O)N1CCOCC(CO)C1)Cc1ccc(F)cc1 (configuration not stated)	-12.1
O=S(=O)(Nc1ccc2c(c1)OCCO2)N1CCCCC1	8.44
Cc1ccc(NCc2cncc3c2CCN(Cc2ccccn2)C3)nn1	-30.7
Nc1nc(CN2CCOC(Cn3cccn3)C2)nc2ccccc12 (configuration not stated)	1.75
Cc1nn(C)c(C)c1OCC(=O)NCC(O)c1ccsc1 (configuration not stated)	29.7
CCC(C)C(=O)NCc1c(C)nn(C)c1N1CCCN(C)CC1 (configuration not stated)	-1.32
COC(=O)c1cccc(C(=O)N2CCN(c3cc(C)ccc3C)CC2)n1	-19.4
CCOCCCC(=O)Nc1cccnc1-n1ccnc1C	7.92
O=C(C1CCC1)N1CCO[C@H]2[C@H](OCCCn3cccn3)CC[C@@H]21	-47.8
CSc1ncc(C(=O)NCCn2nccc2C)cn1	5.785
COc1ccc(CN2C[C@@H]3COC[C@]3(CN(C)C)C2)cc1	20.5
COCCN1CCC(CNC(=O)c2cc(Cl)c[nH]2)CC1	72.3
COc1cc(C#N)ccc1OCC(=O)NS(=O)(=O)c1cccnc1	19.4
CN1CCN(c2ccc(CO)cc2F)CC1	68.4
O=C(NC1CC1)c1cc(C(F)(F)F)cc(C(=O)NC2CC2)n1	5.21
NC(=O)C1CCN(CCc2ccc(NC(=O)C3CC3)cc2)CC1	45.05
NC(=O)NC(=O)CCN1CCC(C(=O)c2cc(F)ccc2F)CC1	40.5
CC(C)=CCCC1(C)C=Cc2c(cc(C)n(CC(=O)O)c2=O)O1 (configuration not stated)	18.3

Compound	INHIBITION [%]
Cc1[nH]nc(CCC(=O)N2C[C@@H]3CC[C@H]2CN(C(=O)N(C)C)C3)c1C	45.4
O=C([C@@H]1CCO[C@@H]2CCN(CCc3ccccc3)C[C@@H]21)N1CCCC1	-101
CNC(=O)CN1CCOCC2(C1)CN(Cc1csnn1)CCO2 (configuration not stated)	67.5
CC(C)n1cc(CN2CCCN(C(=O)CN3CCCC3=O)CC2)cn1	33.7
Cc1nc(-c2cc(Cl)cc3c2OC(CN)C3)c[nH]1 (configuration not stated)	68.3
Cc1nsc(C(=O)NCCc2cccs2)n1	-12.1
CC(C)CCNC(=O)c1ccc2c(=O)n(-c3ccccc3)cnc2c1	1.8
CCN(CC)C(=O)CN(C)C1CCc2ccccc21 (configuration not stated)	53.5
COc1ccc(Br)c(C(=O)NCC2CC2)c1	90.2
CCN1CCN(c2ccc(NC(=O)CC(C)C)c(C)c2)CC1	35.7
Cc1nc(CNC2CCCN(c3cccnn3)C2)no1 (configuration not stated)	26.5
Cn1cc(Nc2cccc(C(=O)N(CC(N)=O)C3CCCC3)c2)cn1	82.2
COc1cccc(CN2CCc3nc(C(N)=O)sc3CC2)c1	2.41
CN(C)Cc1cccc(C(=O)N2CCCC(n3cncn3)C2)c1 (configuration not stated)	29.2
COCCN1CC(C(=O)N(CCN(C)C)Cc2ccc(C)s2)CC1=O (configuration not stated)	38.3
NC1CCC(CN2CCCn3nc(CNC(=O)C4CCC4)cc3C2)CC1 (configuration not stated)	18.4
Cn1cc(C(=O)N2CCCC(Cc3nccs3)C2)cn1 (configuration not stated)	20.2
c1ccc(-n2cc(CNC3CCc4ncnn4C3)nn2)cc1 (configuration not stated)	41.45
Cc1nnn2c1COC(CNCc1ccncc1)C2 (configuration not stated)	39.3
O=C(NCC1CC1)c1n[nH]c2c1CNCC2	-8.51
Cc1cc(C)cc(Nc2nc(C)cc(=O)n2CC(=O)NC(C)C)c1	34.6
O=C(c1cscn1)N1CCc2c(COCC3CC3)cncc2C1	58.4
O=C1NCc2ccccc2CC12CCCN(CCCc1ccccc1)C2 (configuration not stated)	27.5
CNS(=O)(=O)c1ccc(CNC(=O)C2CCCN(C)C2)cc1 (configuration not stated)	-34.8
COC(=O)c1cc(CN2CCC(c3noc(C)n3)CC2)c(C)s1	7.24
Cc1cc(Cl)ccc1NCC(=O)Nc1cc(C(C)(C)C)no1	24.7

Compound	INHIBITION [%]
NCC1(c2cccc(Br)c2)CCOCC1	-51.5
CNC(=O)NC(=O)CN1CCN(CC2CC2)c2ccccc21	46.4
Cc1ccc(C(=O)N(C)CCCc2cnn(C)c2)cc1N1CCNC1=O	58.8
COCCN1C(=O)C[C@H]2[C@H]1CCN2Cc1ccc(OC)cc1	16.5
CCN(C(=O)c1ccc2nnc(C3CCN(C)C3)n2c1)C(C)C (configuration not stated)	27.6
Cc1nc(C)n(CC2CCCCN2CC(=O)Nc2nnc(C)s2)n1 (configuration not stated)	4.71
N#Cc1ccc(CN2CCN(c3cncc(Cl)n3)CC2=O)cc1	-5.33
Cc1nc(C)c(C(=O)N2CCc3c(C)cccc32)o1	5.91
N#Cc1cccnc1N1CCCN(C(=O)CCn2cncn2)CC1	14.1
CN1[C@@H]2CC[C@H]1CN(C(=O)c1sccc1S(N)(=O)=O)CC2	8.74
Cc1cc(CNC(=O)N2CCN(c3ccccc3)CC2)no1	14.2
CS(=O)(=O)N1CCO[C@@H]2CN(Cc3ccc(F)cc3)CC[C@@H]2C1	10.5
CCCc1nc(CNC2(c3nccs3)CCCC2)cs1	-15.4
CC(C)c1nc(CN(C)C(=O)CCNC(=O)c2ccccc2F)no1	12.4
CC(=O)NCC(=O)N1CCn2cc(CN(C)Cc3ccco3)nc2C1	42.5
CN1CCN(Cc2cn3c(n2)CN(C(=O)c2cccn2C)CC3)CC1	54.7
CCCNC(=O)CCOc1cccc(F)c1	14.465
Nc1cc(-c2cncnc2C2CCN(C(=O)c3ccccc3)C2)ccn1 (configuration not stated)	3.48
COc1ccc(/C=C/CN2C[C@@H]3CC[C@H]2CN(S(=O)(=O)N(C)C)C3)cc1	38.6
CC(C)OC(=O)N1CCCC(c2nccn2Cc2ccncc2)C1 (configuration not stated)	50.3
Cn1nnc(NCc2ccccc2OCc2ccc(Cl)cc2)n1	4.07
Cc1nc(CN2CCC3(CC2)C(=O)N(C)CCN3C)cs1	31.5
Cc1nccnc1N1CC[C@@H](NC(=O)c2cnccn2)[C@H](O)C1	-3.19
O=C(C1CC=CC1)N1C[C@@H]2CN(Cc3ccsc3)CCO[C@@H]2C1	53.2
COC1COC2(CCN(CC3CC3)CC2)C1 (configuration not stated)	15.8
CN(C)c1cnn(CC(=O)N2CCN(c3ccccc3)CC2)c(=O)c1	53.7

Compound	INHIBITION [%]
CCOC(=O)[C@@H]1[C@@H](O)C(=O)N(C)C12CCN(C(=O)c1ccco1)CC2	-3.5
Cc1nc(CN2C(=O)CCC23CCN(Cc2ccccn2)CC3)cs1	19.4
c1c(CN2CCOCC2)nc2n1CCN(CC1CC1)C2	23.6
Cc1ccc(C(=O)N2C[C@H](OCc3cccnc3)[C@H]3COC[C@H]32)cn1	25.3
CC1CCN(C(=O)c2ccn(COc3ccccc3)n2)CC1	-15.5
CCc1ncncc1C(=O)N1CCCN(Cc2ccc(C)cc2)CC1	56.6
CC(=O)c1ccc(CN2CCCC23CCN(c2ccccn2)CC3)cc1	49.9
Cc1cnn(CC(C)NCc2nc(-c3ccccn3)no2)c1 (configuration not stated)	56.1
CC(=O)N1CCCN(C(=O)c2ccc(=O)n(C)c2)c2ccccc21	62.6
CC(C)CNC(=O)CN(C)S(C)(=O)=O	40.7
CN(C)C(=O)COCC1CN(Cc2cccs2)Cc2ncn(C)c21 (configuration not stated)	-47.8
CC(C)N1CCOCC2(CCCN(C(=O)CCc3cccnc3)C2)C1 (configuration not stated)	35.4
Cc1cnc(N2CC[C@@H]3O[C@H](COCc4ccccn4)CC[C@@H]32)nc1	5.44
Cc1c(CCC(=O)N2CCOC(c3cnccn3)C2)cnn1C (configuration not stated)	-10.4
CNC(=O)C1CCC(NC(=O)c2cc(C3CC3)n(C(C)(C)C)n2)CC1 (configuration not stated)	15.4
COCCN1CCN(CC(O)c2cc(OC)ccc2OC)CC1 (configuration not stated)	-94.3
Cn1cnnc1C1CCN(c2cncc(-n3cccn3)n2)CC1	-8.19
Cc1nsc(C(=O)NCCc2ccc(F)cc2)n1	-10.6
COc1cc(OC)cc(C2(O)CCN(Cc3ncc(C)o3)CC2)c1	50.9
CS(=O)(=O)NCc1nnc2n1CCN(Cc1cccs1)C2	34.7
CSCC(CCO)NC(=O)Nc1ccc(C)cc1Br (configuration not stated)	36.8
CCc1ncnc(N2CCOCC2CCO)c1F (configuration not stated)	6.94
CN1CC(=O)N(c2ccsc2)CC12CCN(C(=O)c1ccc[nH]1)C2 (configuration not stated)	15.9
COc1ccc(CNCc2ccc(N3CCCCC3)nc2)cc1OC	52.7
